# Unmarked numbers belong to inactive results.
# Compound: C#CCNC(=O)CCSSCCC(=O)NCCc1ccc(C=O)c(C=O)c1
# Experiment: lysine labeling ratio R10:1 (500 µM / 50 µM probe), SILAC-ABPP in living cells; higher = lower intrinsic lysine reactivity toward the probe, active = 2 or less
# Conditions: HeLa; probe concentrations 500 vs 50 µM
# In short: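 Each lysine carries an R value: the filtered median of MS1 peptide ratios of high probe to low probe, with the median then taken over forward and reverse replicates. These came from living SILAC light and heavy HeLa cells in PBS at room temperature labelled with an alkyne-tagged, disulfide-linked lysine probe at 500 µM or 50 µM, in forward and reverse swaps. The lysates were mixed, clicked to biotin-azide, trypsin-digested, captured on neutravidin, released by DTT, alkylated and run by LC-MS/MS on a TIMS-TOF Pro. The highest value allowed is 20.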
# Chain of UniProt Q6YHK3 (Q6YHK3 whole entry): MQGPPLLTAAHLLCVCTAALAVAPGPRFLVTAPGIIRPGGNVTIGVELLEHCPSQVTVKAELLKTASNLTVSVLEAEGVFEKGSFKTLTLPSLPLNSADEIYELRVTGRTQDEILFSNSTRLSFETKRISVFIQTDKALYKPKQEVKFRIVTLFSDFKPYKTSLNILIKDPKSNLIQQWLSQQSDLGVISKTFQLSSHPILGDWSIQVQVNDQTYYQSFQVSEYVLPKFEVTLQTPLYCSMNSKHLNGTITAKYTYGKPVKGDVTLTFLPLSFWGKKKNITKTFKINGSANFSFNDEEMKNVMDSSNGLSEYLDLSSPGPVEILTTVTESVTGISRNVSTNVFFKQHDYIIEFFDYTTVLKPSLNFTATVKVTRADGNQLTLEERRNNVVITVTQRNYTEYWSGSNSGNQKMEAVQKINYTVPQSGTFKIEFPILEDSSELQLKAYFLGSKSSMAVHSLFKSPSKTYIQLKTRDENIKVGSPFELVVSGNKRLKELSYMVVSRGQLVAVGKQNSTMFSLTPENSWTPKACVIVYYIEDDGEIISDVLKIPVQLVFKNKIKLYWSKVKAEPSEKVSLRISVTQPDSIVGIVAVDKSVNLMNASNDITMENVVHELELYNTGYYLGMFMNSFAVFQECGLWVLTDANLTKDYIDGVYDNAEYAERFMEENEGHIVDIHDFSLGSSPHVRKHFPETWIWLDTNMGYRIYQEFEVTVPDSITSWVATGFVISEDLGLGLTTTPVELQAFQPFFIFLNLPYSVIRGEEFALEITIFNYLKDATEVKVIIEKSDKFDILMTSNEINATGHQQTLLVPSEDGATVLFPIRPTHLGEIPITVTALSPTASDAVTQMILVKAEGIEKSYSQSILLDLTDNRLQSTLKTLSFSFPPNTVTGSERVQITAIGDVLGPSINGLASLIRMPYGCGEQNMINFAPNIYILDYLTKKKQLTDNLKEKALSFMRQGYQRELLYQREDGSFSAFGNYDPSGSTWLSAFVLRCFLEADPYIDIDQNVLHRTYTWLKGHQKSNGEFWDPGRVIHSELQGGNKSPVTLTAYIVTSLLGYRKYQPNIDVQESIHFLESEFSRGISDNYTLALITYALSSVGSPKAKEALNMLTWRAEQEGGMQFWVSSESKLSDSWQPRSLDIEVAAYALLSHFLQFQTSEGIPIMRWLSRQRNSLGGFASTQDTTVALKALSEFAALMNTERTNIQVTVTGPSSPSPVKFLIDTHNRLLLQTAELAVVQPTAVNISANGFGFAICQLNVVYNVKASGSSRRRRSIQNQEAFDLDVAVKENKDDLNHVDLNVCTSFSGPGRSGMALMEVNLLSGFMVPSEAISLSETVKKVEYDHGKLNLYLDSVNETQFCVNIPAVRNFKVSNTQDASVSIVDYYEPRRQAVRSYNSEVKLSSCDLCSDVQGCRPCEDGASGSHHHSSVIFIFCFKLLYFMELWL
# Chain of UniProt P07814 (P07814 whole entry): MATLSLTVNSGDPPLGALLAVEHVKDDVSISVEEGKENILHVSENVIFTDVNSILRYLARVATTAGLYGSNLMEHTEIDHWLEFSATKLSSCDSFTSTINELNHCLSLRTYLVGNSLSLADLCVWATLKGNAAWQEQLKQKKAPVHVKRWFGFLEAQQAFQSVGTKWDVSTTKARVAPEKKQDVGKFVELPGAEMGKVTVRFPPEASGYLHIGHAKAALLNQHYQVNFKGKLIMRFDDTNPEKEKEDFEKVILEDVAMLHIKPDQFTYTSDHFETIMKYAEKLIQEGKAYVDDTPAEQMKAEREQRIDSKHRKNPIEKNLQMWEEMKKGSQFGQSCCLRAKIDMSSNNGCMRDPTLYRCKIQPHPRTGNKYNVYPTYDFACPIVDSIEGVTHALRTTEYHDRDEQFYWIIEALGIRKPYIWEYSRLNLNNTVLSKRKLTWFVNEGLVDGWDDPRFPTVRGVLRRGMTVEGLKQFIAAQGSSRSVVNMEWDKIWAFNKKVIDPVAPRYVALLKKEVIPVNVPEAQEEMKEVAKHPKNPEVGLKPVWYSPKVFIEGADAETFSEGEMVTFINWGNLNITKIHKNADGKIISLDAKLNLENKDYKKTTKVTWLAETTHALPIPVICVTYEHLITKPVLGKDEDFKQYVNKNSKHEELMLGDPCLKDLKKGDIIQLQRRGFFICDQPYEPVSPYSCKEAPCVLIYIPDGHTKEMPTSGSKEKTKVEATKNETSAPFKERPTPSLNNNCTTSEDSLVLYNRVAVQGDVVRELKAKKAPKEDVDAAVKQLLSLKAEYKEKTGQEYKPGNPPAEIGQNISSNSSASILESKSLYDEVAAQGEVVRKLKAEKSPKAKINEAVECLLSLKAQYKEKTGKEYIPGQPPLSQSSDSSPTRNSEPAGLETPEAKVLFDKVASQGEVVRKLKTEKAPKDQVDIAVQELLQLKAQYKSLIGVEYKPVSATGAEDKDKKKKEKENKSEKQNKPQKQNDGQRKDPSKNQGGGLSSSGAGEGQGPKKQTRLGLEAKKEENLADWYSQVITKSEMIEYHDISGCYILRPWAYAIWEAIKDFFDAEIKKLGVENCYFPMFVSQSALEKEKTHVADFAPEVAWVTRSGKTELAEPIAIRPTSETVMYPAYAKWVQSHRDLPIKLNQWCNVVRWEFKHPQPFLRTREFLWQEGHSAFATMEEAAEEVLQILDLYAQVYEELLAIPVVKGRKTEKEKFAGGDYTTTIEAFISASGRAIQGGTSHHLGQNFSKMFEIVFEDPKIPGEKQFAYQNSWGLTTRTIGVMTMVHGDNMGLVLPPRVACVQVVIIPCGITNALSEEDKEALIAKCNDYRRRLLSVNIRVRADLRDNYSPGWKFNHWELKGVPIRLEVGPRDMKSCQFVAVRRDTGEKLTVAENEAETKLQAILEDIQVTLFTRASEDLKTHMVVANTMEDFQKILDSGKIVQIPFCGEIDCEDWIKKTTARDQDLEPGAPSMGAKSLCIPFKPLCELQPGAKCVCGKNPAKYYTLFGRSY
# Chain of UniProt Q9Y624 (Q9Y624 whole entry, stated change not applied): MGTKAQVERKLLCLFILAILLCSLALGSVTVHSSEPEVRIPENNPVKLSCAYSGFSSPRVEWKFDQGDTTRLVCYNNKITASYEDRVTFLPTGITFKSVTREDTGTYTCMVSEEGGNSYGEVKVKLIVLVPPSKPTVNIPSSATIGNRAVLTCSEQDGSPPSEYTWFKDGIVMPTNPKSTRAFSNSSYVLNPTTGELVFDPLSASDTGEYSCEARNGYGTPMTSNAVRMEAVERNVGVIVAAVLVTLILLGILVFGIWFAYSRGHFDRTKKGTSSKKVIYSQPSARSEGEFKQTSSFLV
# Chain of UniProt Q9UIQ6 (Q9UIQ6 whole entry): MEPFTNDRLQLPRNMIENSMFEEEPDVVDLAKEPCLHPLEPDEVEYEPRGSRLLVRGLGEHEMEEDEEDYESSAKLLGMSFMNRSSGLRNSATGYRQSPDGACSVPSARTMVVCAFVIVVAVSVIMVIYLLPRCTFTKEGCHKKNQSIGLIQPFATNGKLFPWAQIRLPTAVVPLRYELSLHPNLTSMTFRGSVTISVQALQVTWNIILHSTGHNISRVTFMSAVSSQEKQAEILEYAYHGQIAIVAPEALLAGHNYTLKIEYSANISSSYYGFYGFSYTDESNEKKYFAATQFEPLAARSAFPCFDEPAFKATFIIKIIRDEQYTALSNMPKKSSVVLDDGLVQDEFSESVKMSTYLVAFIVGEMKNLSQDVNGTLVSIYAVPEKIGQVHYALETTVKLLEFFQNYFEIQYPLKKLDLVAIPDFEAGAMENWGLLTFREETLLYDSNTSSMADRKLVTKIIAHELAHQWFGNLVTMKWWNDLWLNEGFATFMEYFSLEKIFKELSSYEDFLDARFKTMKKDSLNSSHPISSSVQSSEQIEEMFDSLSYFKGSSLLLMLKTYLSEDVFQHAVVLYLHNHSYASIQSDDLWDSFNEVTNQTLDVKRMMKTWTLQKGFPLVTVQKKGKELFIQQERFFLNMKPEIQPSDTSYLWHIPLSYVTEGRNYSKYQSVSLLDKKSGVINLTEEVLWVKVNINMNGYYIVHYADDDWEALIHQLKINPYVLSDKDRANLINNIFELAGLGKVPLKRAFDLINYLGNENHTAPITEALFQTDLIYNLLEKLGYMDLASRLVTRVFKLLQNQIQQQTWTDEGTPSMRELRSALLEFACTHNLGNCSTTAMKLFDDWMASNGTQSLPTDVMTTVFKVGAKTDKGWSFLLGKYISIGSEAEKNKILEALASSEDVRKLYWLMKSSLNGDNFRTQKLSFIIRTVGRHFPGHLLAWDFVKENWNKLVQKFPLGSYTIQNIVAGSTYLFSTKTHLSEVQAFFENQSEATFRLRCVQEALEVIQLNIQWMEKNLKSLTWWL
# Chain of UniProt P52803 (P52803 whole entry): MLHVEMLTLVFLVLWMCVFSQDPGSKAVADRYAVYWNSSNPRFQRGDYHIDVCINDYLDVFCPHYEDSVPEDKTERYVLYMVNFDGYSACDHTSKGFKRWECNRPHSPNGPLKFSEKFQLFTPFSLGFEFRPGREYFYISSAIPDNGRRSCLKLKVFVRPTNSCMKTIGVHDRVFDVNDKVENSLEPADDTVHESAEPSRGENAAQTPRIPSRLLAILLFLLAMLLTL
# Chain of UniProt P49257 (P49257 whole entry): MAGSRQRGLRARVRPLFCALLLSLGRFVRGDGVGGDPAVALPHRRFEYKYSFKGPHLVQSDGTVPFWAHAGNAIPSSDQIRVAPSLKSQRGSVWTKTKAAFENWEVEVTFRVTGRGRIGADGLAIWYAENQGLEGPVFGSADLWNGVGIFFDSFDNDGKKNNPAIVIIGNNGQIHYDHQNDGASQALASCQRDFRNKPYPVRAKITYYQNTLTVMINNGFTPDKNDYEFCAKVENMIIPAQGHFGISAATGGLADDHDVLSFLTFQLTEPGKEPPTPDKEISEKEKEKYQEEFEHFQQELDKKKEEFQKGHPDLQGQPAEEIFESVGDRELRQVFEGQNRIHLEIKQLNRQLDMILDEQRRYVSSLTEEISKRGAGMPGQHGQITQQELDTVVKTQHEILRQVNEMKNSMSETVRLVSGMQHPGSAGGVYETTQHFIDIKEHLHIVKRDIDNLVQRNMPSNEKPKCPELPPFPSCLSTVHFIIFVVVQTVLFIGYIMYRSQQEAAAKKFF
row,Target,lysine labeling ratio R10:1
1,AHNAK (lysine site: K2993) (UniProt Q09666),1 (active)
2,UniProt Q9UHN6 (lysine site: K856),0.771 (active)
3,PDIA3 (lysine site: K129) (UniProt P30101),1.94 (active)
4,UniProt P60866 (lysine site: K8),2.33
5,XRCC5 (lysine site: K36) (UniProt P13010),2.42
6,HSPA5 (lysine site: K164) (UniProt P11021),0.987 (active)
7,HSPG2 (lysine site: K1414) (UniProt P98160),1.42 (active)
8,CD109 (lysine site: K491) (UniProt Q6YHK3),2.99
9,PRDX2 (lysine site: K196) (UniProt P32119),2.99
10,UniProt Q15149 (lysine site: K3849),8.61
11,ARPC2 (lysine site: K186) (UniProt O15144),1.46 (active)
12,RPS2 (lysine site: K275) (UniProt P15880),1.57 (active)
13,PRDX1 (lysine site: K197) (UniProt Q06830),2.6
14,CD58 (lysine site: K167) (UniProt P19256),2.06
15,DSC2 (lysine site: K270) (UniProt Q02487),2.49
16,UniProt P62249 (lysine site: K4),5.53
17,EPRS (lysine site: K498) (UniProt P07814),2.78
18,SUB1 (lysine site: K39) (UniProt P53999),1.42 (active)
19,SMOC1 (lysine site: K308) (UniProt Q9H4F8),4.95
20,F11R (lysine site: K47) (UniProt Q9Y624),5.07
21,LMAN1 (lysine site: K372) (UniProt P49257),2.72
22,UniProt P52803 (lysine site: K166),0.58 (active)
23,CD109 (lysine site: K471) (UniProt Q6YHK3),2.01
24,IGF1R (lysine site: K665) (UniProt P08069),1.28 (active)
25,CCT8 (lysine site: K318) (UniProt P50990),2.44
26,LNPEP (lysine site: K726) (UniProt Q9UIQ6),0.91 (active)
27,GAS1 (lysine site: K192) (UniProt P54826),1.34 (active)
